Test results reported in PubChem BioAssay AID743415 (Broad Institute, 2014).
Entries with a potency or affinity are not part of this list. The source made the active and inactive calls.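 Rule for the calls: active = compounds lowering Shn3 expression whose fitted half-maximal concentration is at most twice the top valid dose; inconclusive = flat partial decrease or an invalid curve fit; inactive = the rest.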

Assay: Shn3 transcript knock-down in Clone20 cells – cell-based, qPCR, cherry-pick, dose response (AID 743415)
Settings: Shn3 mRNA qPCR, overnight; series mostly up to 35 µM

outcome, inactive:
CCCCNc1cc(C)nc(NCc2ccccc2)n1
CCOc1cc(CNCCc2ccc(S(N)(=O)=O)cc2)ccc1OCc1ccccc1
CCCCN1CC(COCc2ccccc2)Oc2cccc(Oc3ccc(C(C)C)cc3)c2S1(=O)=O (stereo not given)
Cn1c(=O)c2c(nc(NCc3ccco3)n2CCc2ccccc2)n(C)c1=O
COCCNc1nc(NCc2ccc(C(C)C)cc2)c2sccc2n1
Cc1ccccc1OCCOC(=O)c1cc(S(=O)(=O)N2CCCCC2)ccc1N1CCOCC1
COc1ccc(CC(=O)Nc2ccncc2Cl)cc1
O=C(Cn1cnc2ccccc21)Nc1cccc(S(=O)(=O)N2CCCC2)c1
CCOC(=O)C1CCCN(S(=O)(=O)c2ccc(S(=O)(=O)N3CCCC3)cc2)C1 (stereo not given)
COc1ccc(OC)c(NC(=O)CN(Cc2ccc(F)cc2)C2CCCCC2)c1
COc1ccc(-c2cc(C(F)(F)F)nc(S(C)(=O)=O)n2)cc1
CCOC(=O)c1oc2ccc(S(=O)(=O)n3nc(-c4ccc(OC)cc4)cc3N)cc2c1C
Cc1ccc(CNC(=O)c2cc3c(C)nc4ccccc4c3o2)cc1
COc1ccc(NS(=O)(=O)c2ccc(OC)c(N(C)S(=O)(=O)c3ccc(Cl)cc3)c2)cc1
CN(c1ccccc1)S(=O)(=O)c1cccc(NC(=O)CSc2nncs2)c1
CCOc1ccc(Cn2nnc(C(=O)Nc3cc(OC)cc(OC)c3)c2N)cc1
CCOc1ccc(N(C)S(=O)(=O)c2cc(-c3cc(C)no3)ccc2C(C)C)cc1
CN(CC(=O)Nc1ccccc1Cl)C(=O)c1cccc(S(=O)(=O)N2CCN(c3ccccc3)CC2)c1
CCn1cc(CN(C)S(=O)(=O)c2ccc3ccccc3c2)c(C)n1
COCOCCn1cc(CN2CCS(=O)(=O)N(Cc3ccc(-c4ccc(Cl)c(Cl)c4)cc3)C(C(C)C)C2=O)nn1 (stereo not given)
